In PMC4552634, “A New Set of Chemical Starting Points with Plasmodium falciparum Transmission-Blocking Potential for Antimalarial Drug Discovery” (PLoS ONE, 2015):
Hit rate of the full screen: of about 13,000 compounds, about 3,200 (25%) showed an effect of 50% or more. The list shows a part of the results.

Tested on: P. falciparum stage V gametocytes
Parameters: BacTiter-Glo ATP luminescence viability of purified stage V gametocytes in 384-well plates, per cent inhibition versus DMSO
Conditions: 48 h, 5 µM; inhibitor

Row | SMILES | % Inhibition [%]
1 | O=C(Nc1cccc(-c2nn3ncccc3c2-c2ccnc(Nc3cccc(-c4cnco4)c3)n2)c1)c1c(F)cccc1F [TCMDC-135550] | -49.22
2 | O=C(NCC1CCC(CNCCCc2ccccc2)CC1)Nc1ccc(Cl)c(Cl)c1 (stereo not drawn) [TCMDC-140705] | -6.849
3 | N=C(NCCCCC1CCCCC1)c1cccc(C(=N)NCCCCC2CCCCC2)n1 [TCMDC-137452] | 115.6
4 | O=C(Nc1ccc(OC2CCN(Cc3ccc(F)cc3)CC2)c(Cl)c1)c1ccoc1 [TCMDC-133744] | 29.48
5 | CC(=O)Nc1nc(C(=O)Nc2ccc(-c3cccc(-c4nc5c(C)cccc5[nH]4)c3)cc2)cs1 [TCMDC-137131] | -2.039
6 | Cc1cccc2nc(-c3ccc(-c4ccc(CN5CCC(CO)CC5)cc4)s3)[nH]c12.O=C(O)C(F)(F)F [TCMDC-133128] | -12.48
7 | Cc1cc(NCC2CCN(CC3CCCCC3)C2)nc(Nc2ccc(Br)cc2)n1 (stereo not drawn) [TCMDC-137024] | -11.33
8 | CC1(C)[C@H]2CC[C@@H](CNc3nc(NCC(=O)Nc4ccc5ccccc5c4)nc(N4CCC(N5CCCC5)CC4)n3)[C@@H]1C2 [TCMDC-139977] | 10.19
9 | Cc1cc(-c2cccc(CNC3CCN(C)CC3)c2)ccc1S(=O)(=O)NCc1ccccc1 [TCMDC-132379] | 41.73
10 | O=C(Nc1cccc(CN2CCCN(Cc3ncc[nH]3)CC2)c1)c1ccc(-c2ccccc2)cc1 [TCMDC-141849] | 12.11
11 | Cc1cccc(C)c1CNc1nc(N2CCOCC2)cc2c(C)c(C)[nH]c12 [TCMDC-134210] | 43.54
12 | O=C(/C=C/c1ccc(Cl)c(Cl)c1)NCCCCCCN1CCN(C(=O)Nc2ccc(Cl)c(C(F)(F)F)c2)CC1 [TCMDC-135836] | -47.93
13 | Nc1nc(Nc2cccc(Cl)c2)ncc1C(=O)NCc1ccncc1 [TCMDC-135688] | 0.6434
14 | COc1cc(C(=O)N2CCOC(CCN3CCC[C@H]3C(=O)Nc3ccccc3)(c3ccc(Cl)c(Cl)c3)C2)cc(OC)c1OC (stereo partly drawn) [TCMDC-135571] | 90.6
15 | Cc1cc(-c2cccc(CNC3CCN(C)CC3)c2)ccc1S(=O)(=O)NCCN1CCCC1 [TCMDC-132383] | 87.02
16 | COc1cccc(CN2CCCC(COC(c3ccc(F)cc3)c3ccc(F)cc3)C2)c1O (stereo not drawn) [TCMDC-136038] | -18.09
17 | Cn1cncc1-c1ccc2c(-c3ccsc3)cnc(N)c2c1 [TCMDC-135368] | 3.201
18 | Cn1c(Nc2cc(C(C)(C)C)on2)nc2cc(Nc3ccnc(Nc4cccc(CS(C)(=O)=O)c4)n3)ccc21 [TCMDC-141893] | 24.31
19 | COc1cc(OC)c(NC(=O)C2c3ccccc3C(=O)N(CC(C)C)C2c2cccs2)cc1Cl (stereo not drawn) [TCMDC-124760] | 55.1
20 | Cc1nc(C)c(-c2ccc(Oc3ccc(OC(F)(F)F)cc3)cc2)c(OC(=O)c2ccccc2)c1Cl [TCMDC-137380] | 76.96
21 | COc1ccc(-c2nc(NC(=O)Cc3ccc(OC)c(OC)c3)sc2C)cc1 [TCMDC-123619] | 10.74
22 | CCCc1ccc(S(=O)(=O)NC2CCN(C(=O)Nc3ccc(I)cc3)CC2)cc1 [TCMDC-139436] | 4.903
23 | CCCCCCN1CCC(NCc2cccc([N+](=O)[O-])c2)CC1 [TCMDC-141205] | 32.34

Row | SMILES | % Inhibition [%]
24 | CC(=O)Nc1ccc(NC(=O)c2cc(-c3cc(Cl)ccc3O)n[nH]2)cc1 [TCMDC-125476] | 83.42
25 | N#CCCN1CCN(Cc2ccc(-c3cccc(-c4nc5ccc(F)cc5[nH]4)c3)cc2)CC1 [TCMDC-133845] | 7.403
26 | CCCCN1Cc2c(n(CC(=O)Nc3ccccc3)c3cc(-c4ccccc4)nn3c2=O)C1=O [TCMDC-125585] | -0.9231
27 | COc1ccc2nccc([C@@H](O)CN3CCC(NCc4ccc5c(c4)sc(=O)n5C)CC3)c2c1 [TCMDC-141149] | -6.737
28 | Cc1cccc(OC2CCN(c3ncc(C(=O)NCCCN4CCCC4=O)cc3Cl)CC2)c1 [TCMDC-134057] | 81.53
29 | CC(C)CC1(C(=O)OC(C)(C)C)CC(C(=O)OC(C)(C)C)C(c2cccs2)N1C(=O)c1ccc(C(C)(C)C)cc1 (stereo not drawn) [TCMDC-138807] | 77.31
30 | CN1CCN(c2nsc3ccc(-c4ccc(NC(=O)Nc5ccccc5)cc4)cc23)CC1 [TCMDC-133437] | 50.88
31 | Cc1noc(-c2ccc3c(c2)CCN(CCC2CCC(NC(=O)/C=C/c4ccc(F)cc4)CC2)CC3)n1 (stereo not drawn) [TCMDC-139865] | -60.69
32 | CCNc1cc(C(=O)N[C@@H](Cc2ccccc2Cl)[C@H](O)CNC(C)CCCC(C)C)cc(N2CCCCS2(=O)=O)c1 (stereo partly drawn) [TCMDC-135224] | 92.78
33 | N#Cc1cnc2cc(-c3cnc(CNCCN4CCOCC4)s3)ccc2c1Nc1ccc(Oc2ccccc2)cc1 [TCMDC-138611] | 2.275
34 | Cc1cc(C)c(S(=O)(=O)N2CCCCC(c3cccc(C(F)(F)F)c3)=N2)c(C)c1 [TCMDC-134550] | -57.26
35 | Cc1nc(N)nc(N)c1-c1ccc(Br)cc1 [TCMDC-137374] | -63.84
36 | Cn1cc(-c2ccccc2C(=O)O)c(=O)c2cc(Cl)ccc21 [TCMDC-123861] | 6.577
37 | COc1ccc(-c2ccc([N+](=O)[O-])cc2C(=O)NCC(C)Oc2ccc(C(F)(F)F)cc2)cc1 (stereo not drawn) [TCMDC-132304] | 94.55
38 | CC[C@H]1CN(Cc2cccc(O)c2)CC[C@H]1CCCc1ccnc2ccc(O)cc12 [TCMDC-140337] | 3.253
39 | CCOc1ccc(-c2nonc2NC(=O)c2cccs2)cc1OCC [TCMDC-125207] | 83.06
40 | COc1ccc2c(=O)c(-c3ccc(OC(F)(F)F)cc3)c(C)[nH]c2c1 [TCMDC-138811] | 45.07
41 | O=C(NC1CCCCC1)c1csc(C2CCCN(C(=O)c3ccc(O)c(-c4cccc(C(F)(F)F)c4)c3)C2)n1 (stereo not drawn) [TCMDC-140156] | 5.189
42 | CCCCc1ccc(-c2ccc(-c3c(C)[nH]c(C)c(Br)c3=O)cn2)cc1 [TCMDC-135687] | 10.67
43 | CC(=O)Nc1ncc(C(=O)Nc2cccc(-c3ccc(-c4nc5ccc(C(F)(F)F)cc5[nH]4)cc3)c2)s1 [TCMDC-136921] | -28
44 | CC1(C)N=C(N)N=C(N)N1OCCCOc1cccc(Cl)c1 [TCMDC-131762] | 16.24
45 | Cc1nc2c(-n3cc(Cn4ccnc4)c4ccccc43)ncnc2n1-c1ccc(Cl)cc1Cl [TCMDC-136514] | 37.26
46 | CCOC(=O)c1ccc(NC(=O)Nc2cccc(-c3ccc(-c4nc5ccc(F)cc5[nH]4)cc3)c2)cc1 [TCMDC-133267] | -0.2568

Row | SMILES | % Inhibition [%]
47 | CNc1c2c(nc3ccc(NC(=O)CCCCCCc4ccccc4)cc13)CCCC2 [TCMDC-139066] | 79.48
48 | Nc1nccc2ccc(-c3ccc(NC(=O)Nc4cc(C(F)(F)F)ccc4F)cc3)cc12 [TCMDC-133422] | 80.96
49 | NCc1cccc(-c2ccc(CNC3CCN(Cc4ccccc4)CC3)cc2)c1 [TCMDC-140486] | 46.75
50 | O=C(NCc1ccc(F)cc1)Nc1ccc(-c2ccc(-c3nc4ccccc4[nH]3)cc2)cc1 [TCMDC-133299] | -2.169
51 | O=S(=O)(Nc1cccc(CCN2CCC(N3CCCCC3)CC2)c1)c1ccc(Oc2ccccc2)nc1 [TCMDC-134073] | 14.52
52 | O=S(=O)(Nc1cccc(F)c1CNCc1ccccn1)c1ccc(Cl)c(Cl)c1 [TCMDC-132598] | 71.21
53 | O=C(N[C@@H](CC1CCCCC1)C(=O)NCc1cccc2ccccc12)c1ccc(O)c(-c2ccc(Cl)c(Cl)c2)c1 [TCMDC-140879] | 41.81
54 | COc1ccc2ncc(F)c(NC(=O)C3CCC(NCc4cc5c(F)cccc5[nH]4)CC3)c2n1 (stereo not drawn) [TCMDC-136354] | -14.12
55 | CC[C@H]1CN2CC[C@@H]1C[C@H]2[C@H](O)c1cc(N2CCC(CO)CC2)nc2ccc(OC)cc12 [TCMDC-141418] | 34.66
56 | Clc1ccc2c(NCCc3ccccn3)ccnc2c1 [TCMDC-123461] | 8.42
57 | Cc1cc(-c2cccc(CNCc3ccc(F)cc3)c2)ccc1S(=O)(=O)NCCN1CCCC1 [TCMDC-132278] | 105
58 | c1ccc(Oc2ccc(Nc3ccnc4cc(-c5csc(CNCCN6CCOCC6)n5)ccc34)cc2)cc1 [TCMDC-138407] | 5.088
59 | COc1ccccc1NC(=O)Nc1cccc(-c2ccc(-c3nc4cccc(C)c4[nH]3)s2)c1 [TCMDC-133200] | 0.164
60 | CCCCNC(=O)C(C)NC(=O)c1ccc(O)c(-c2ccc(Cl)c(Cl)c2)c1 (stereo not drawn) [TCMDC-140838] | 12
61 | O=c1c2ccccc2nc(/C=C/c2ccc([N+](=O)[O-])cc2)n1-c1ccccn1 [TCMDC-125664] | 33.94
62 | c1ccc(CNCc2cccc(-c3cccc(-c4nc5ccccc5[nH]4)c3)c2)cc1 [TCMDC-132698] | -20.89
63 | CC(C)(C)c1ccc(NC(=O)c2cccc(CN3CCCN(Cc4cccc(O)c4)CC3)c2)cc1 [TCMDC-135983] | -11.1
64 | Cc1cc(NCC2CCN(CC3CCCCC3)C2)nc(Nc2ccc(Cl)cc2)n1 (stereo not drawn) [TCMDC-137020] | -71.76
65 | COc1ccc(C(=O)N2CCC(CN3CCOC(c4ccccc4)(c4ccccc4)C3)CC2)cc1 [TCMDC-136347] | 57.99
66 | COc1ccc2nc(N3CCN(C(=O)OC(C)(C)C)CC3)nc(NCCCc3ccccc3)c2c1 [TCMDC-138361] | 104.5
67 | CN1Cc2ccc(NS(=O)(=O)c3ccc(-c4ccoc4)cc3)cc2C1 [TCMDC-141495] | 67.76
68 | COc1ccc(C(=O)c2ccc3[nH]cc(C4=CCN(C)CC4)c3c2)cc1 [TCMDC-137276] | -3.804
69 | CCC(=O)OC(CCN(CC)CC)(c1ccccc1)c1ccccc1 [TCMDC-131415] | 15.82
